Activity calls are given as the source filed them.

These results are taken from PubChem BioAssay.

Test [1] in a line: compounds binding Alexa647 anti-His antibody – biochemical, small-molecule microarray, 635 nm fluorescence, artefact control for SMM control protein annotation, primary screen (AID 1128).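 Further: score merges feature fluorescence with signal-to-noise for each printed compound spot.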 The conditions noted are these: higher = more signal.
Test [2] relates to Human papillomavirus type 1a E7 protein (residues 1-88). The experiment in a line: HPV1a E7 small-molecule binders, primary screen, biochemical, small-molecule microarray, residues 1-88, 635 nm (AID 1129). Particulars: small-molecule microarray binding, fluorescence 635 nm; higher = more signal.
Test [3] has as its target Focal adhesion kinase 1 (Homo sapiens) (UniProt Q05397). The experiment in a line: PTK2 protein binding on printed compound slides – biochemical, small-molecule microarray, 635/667 nm fluorescence, BSA, DTT, primary screen (AID 1130).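 Further: composite of spot emission at 667 nm and signal to noise over triplicate slides.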 The conditions noted are these: 635 nm fluorescence, higher = more signal.
The test system of test [4] is Fibrinogen (Alexa647-labelled). Briefly: Alexa647-fibrinogen binding to printed small molecules – biochemical, small-molecule microarray, 635/667 nm fluorescence, artefact control for SMM control-protein annotation, profiling panel (AID 1131).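 Further: z-score merges 667 nm fluorescence with per-spot signal-to-noise over triplicate slides.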 The conditions noted are these: fibrinogen-A647 binding fluorescence, higher = more signal.
Test [5] deals with Follistatin (Homo sapiens) (UniProt P19883). The experiment in a line: FST protein binding to printed compounds – biochemical, small-molecule microarray, 635/667 nm fluorescence, primary screen (AID 1132). Particulars: 635 nm fluorescence, higher = more signal.
The target of test [6] is Fibroblast growth factor 2 (Homo sapiens) (UniProt P09038). The experiment in a line: basic fibroblast growth factor binding to printed compounds – biochemical, small-molecule microarray, 635/667 nm fluorescence, primary screen (AID 1133). Particulars: FGF2, fluorescence 635/667, higher = more signal.
Test [7] can be described thus: JC-1 mitochondrial potential readout, lung cancer cells – cell-based, A549, JC-1 fluorescence, basal, 24 h, 100 nL, profiling panel (AID 1138).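 Further: A549 lung adenocarcinoma cells under basal conditions with no added stimulus; test concentration not given here.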 Particulars: higher = more signal.
In the next test the test system is Lefty1. The experiment in a line: Lefty1 protein binding to printed compounds – biochemical, small-molecule microarray, 635/667 nm fluorescence, primary screen (AID 1139). Particulars: fluorescence 635/667, higher = more signal.
In test [8] the test system is wheat germ agglutinin (Triticum aestivum), Alexa647-labelled. The experiment in a line: Alexa647-WGA lectin binding to printed small molecules – biochemical, small-molecule microarray, 635/667 nm fluorescence, artefact control for SMM control-protein annotation, profiling panel (AID 1140).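 Further: score merges 667 nm feature emission with signal to noise over triplicate slides.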 Particulars: WGA-A647 binding, 635 nm fluorescence, higher = more signal.
For test [9], the target named is Luciferin 4-monooxygenase (Photinus pyralis) (UniProt P08659). The experiment in a line: inhibition of purified Photinus pyralis luciferase – biochemical, luminescence, purified enzyme, 2006 set, primary screen (AID 1141).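 Further: cell-free assay with purified firefly luciferase at 100 ng per well in PBS; test concentration not given here.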 Particulars: purified firefly luciferase, SteadyGlo luminescence, 30 min; higher = more signal, called active from +8 up or from −8 down.
Luciferin 4-monooxygenase (Photinus pyralis), sequence (P08659 whole entry, looked up): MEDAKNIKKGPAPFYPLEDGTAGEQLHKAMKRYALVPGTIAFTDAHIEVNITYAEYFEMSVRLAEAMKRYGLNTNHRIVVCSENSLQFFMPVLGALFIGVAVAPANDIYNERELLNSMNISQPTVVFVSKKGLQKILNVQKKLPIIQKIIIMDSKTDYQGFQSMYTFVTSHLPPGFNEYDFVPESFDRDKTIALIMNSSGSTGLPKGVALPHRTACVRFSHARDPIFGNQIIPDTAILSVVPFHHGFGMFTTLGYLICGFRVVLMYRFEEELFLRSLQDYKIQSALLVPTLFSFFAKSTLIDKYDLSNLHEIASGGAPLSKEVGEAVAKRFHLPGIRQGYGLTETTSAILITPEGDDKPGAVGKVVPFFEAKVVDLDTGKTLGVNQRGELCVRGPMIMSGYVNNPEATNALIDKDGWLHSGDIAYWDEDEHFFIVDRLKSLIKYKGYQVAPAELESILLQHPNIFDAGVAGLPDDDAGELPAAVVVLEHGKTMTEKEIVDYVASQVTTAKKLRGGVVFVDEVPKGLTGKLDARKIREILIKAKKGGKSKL

Follistatin (Homo sapiens), sequence (P19883 whole entry, looked up): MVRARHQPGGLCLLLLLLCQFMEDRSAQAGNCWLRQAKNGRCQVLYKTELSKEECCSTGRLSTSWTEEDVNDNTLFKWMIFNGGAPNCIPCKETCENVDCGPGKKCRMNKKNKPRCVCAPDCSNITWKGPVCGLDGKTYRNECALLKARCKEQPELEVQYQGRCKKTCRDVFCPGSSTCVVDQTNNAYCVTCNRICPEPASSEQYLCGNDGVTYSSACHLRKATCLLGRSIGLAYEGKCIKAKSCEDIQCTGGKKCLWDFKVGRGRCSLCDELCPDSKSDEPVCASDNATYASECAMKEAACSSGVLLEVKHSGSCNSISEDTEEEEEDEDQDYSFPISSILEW
Focal adhesion kinase 1 (Homo sapiens), sequence (Q05397 whole entry, looked up): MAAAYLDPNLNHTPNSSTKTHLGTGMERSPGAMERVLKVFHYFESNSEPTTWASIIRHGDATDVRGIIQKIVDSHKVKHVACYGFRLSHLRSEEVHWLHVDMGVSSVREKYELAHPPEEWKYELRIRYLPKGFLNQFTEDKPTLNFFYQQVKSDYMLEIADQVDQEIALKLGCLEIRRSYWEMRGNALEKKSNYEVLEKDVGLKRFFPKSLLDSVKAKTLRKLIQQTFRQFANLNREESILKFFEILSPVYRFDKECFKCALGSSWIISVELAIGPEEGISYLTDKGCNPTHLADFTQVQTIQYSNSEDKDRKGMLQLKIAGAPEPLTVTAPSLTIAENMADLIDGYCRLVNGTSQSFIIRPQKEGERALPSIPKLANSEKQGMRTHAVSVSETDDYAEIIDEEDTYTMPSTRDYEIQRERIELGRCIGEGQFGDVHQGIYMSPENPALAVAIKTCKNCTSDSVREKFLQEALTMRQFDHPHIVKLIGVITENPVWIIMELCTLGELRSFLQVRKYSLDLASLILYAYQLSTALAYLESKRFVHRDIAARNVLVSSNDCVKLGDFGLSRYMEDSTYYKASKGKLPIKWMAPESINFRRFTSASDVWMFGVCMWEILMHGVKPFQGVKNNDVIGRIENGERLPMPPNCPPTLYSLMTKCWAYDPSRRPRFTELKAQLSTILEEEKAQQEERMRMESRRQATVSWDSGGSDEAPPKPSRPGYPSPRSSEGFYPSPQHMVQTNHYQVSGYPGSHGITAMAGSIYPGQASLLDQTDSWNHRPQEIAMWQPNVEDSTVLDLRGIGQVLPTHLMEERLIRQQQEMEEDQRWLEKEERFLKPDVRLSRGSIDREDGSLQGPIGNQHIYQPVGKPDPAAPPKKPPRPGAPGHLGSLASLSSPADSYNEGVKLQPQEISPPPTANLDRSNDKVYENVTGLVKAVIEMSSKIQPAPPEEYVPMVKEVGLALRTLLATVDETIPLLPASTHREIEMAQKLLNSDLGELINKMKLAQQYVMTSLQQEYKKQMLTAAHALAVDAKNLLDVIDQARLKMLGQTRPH
Fibroblast growth factor 2 (Homo sapiens), sequence (P09038 whole entry, looked up): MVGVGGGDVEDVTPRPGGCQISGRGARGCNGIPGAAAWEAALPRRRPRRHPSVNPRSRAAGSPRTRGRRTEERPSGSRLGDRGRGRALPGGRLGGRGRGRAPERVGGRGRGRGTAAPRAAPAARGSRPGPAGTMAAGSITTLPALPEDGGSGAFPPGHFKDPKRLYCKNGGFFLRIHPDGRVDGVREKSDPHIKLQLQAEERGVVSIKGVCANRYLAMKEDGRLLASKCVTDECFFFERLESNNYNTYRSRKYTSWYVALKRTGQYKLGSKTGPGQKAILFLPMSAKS

In the case of `C=CC(=C)C1=CCO[C@@H]1[C@H]1CCCN1S(=O)(=O)c1ccccc1[N+](=O)[O-]`, the composite z-score is 0.2 in test [1]; 0.25 in [2]; -0.318 in test [3]; 0.802 in test [4]; 0.976 in test [5]; 0.174 in test [6]. Further, the composite z-score came to 0.767 in the test on Lefty1 and 0.241 in test [8]. Besides, the z-score in test [7] was -0.295; in [9] it was 0.0352 (inactive).

In the case of `[N-]=[N+]=NCc1ccccc1[C@H]1OC(c2ccc(OCCCO)cc2)=N[C@@]1(CCS(=O)(=O)c1ccccc1)C(=O)N1CCOCC1`, the composite z-score was 0.997 in [1]; 0.871 in test [2]; 0.176 in [3]; 1.04 in [4]; 1.31 in [5]; 1.01 in test [6]. The composite z-score in the test with Lefty1 was -0.0664; in test [8], 1.35. For the same molecule, the values for the z-score in test [7] and in test [9] were -0.988 and -1.26 (inactive), respectively.

Regarding `COC(=O)c1ccc(C(O)C2C=CC3C(=O)N(C)C(=O)C3N2NC(=O)OC(C)(C)C)o1` (stereo not given), the composite z-score amounted to 0.882 in test [1]; 1.06 in test [2]; 0.329 in test [3]; 0.63 in [4]; 0.419 in test [5]; 0.624 in [6]. Further, the composite z-score in the test on Lefty1 is 0.0239; in test [8], 0.436. Besides, the z-score in [7] was -0.414; in test [9] it was -0.965 (inactive).

Turning to `O=C1O[C@H](c2ccccc2)[C@H](c2ccccc2)N2[C@H]1[C@@H](C(=O)N1CCN(c3ncccn3)CC1)[C@]1(C(=O)Nc3ccccc31)[C@H]2c1ccc(OCCO)cc1`, the composite z-score was 1.39 in test [1]; 1.19 in test [2]; 0.429 in test [3]; -0.206 in test [4]; 1.34 in [5]; 1.43 in test [6]. For the same molecule, the composite z-score with Lefty1 was determined as 1.12; in [8] it was 0.0522. Further, the z-score in [7] was -0.442; in [9], 0.546 (inactive).

`[N-]=[N+]=NCc1ccccc1[C@@H]1OC(c2ccc(OCCCO)cc2)=N[C@]1(Cc1ccccc1N=[N+]=[N-])C(=O)NCc1ccccc1`: the composite z-score was 0.512 in test [1]; 1.17 in test [2]; 0.562 in test [3]; 0.198 in [4]; 1.28 in test [5]; 0.578 in test [6]. In addition, the composite z-score amounted to 0.621 in the test with Lefty1 and 0.421 in test [8]. Further, the z-score in test [7] is 0.249; in [9] it was -5.2 (inactive).

For the molecule `CCOC(=O)C1=CC[C@@H](c2ccccc2)N(S(=O)(=O)c2ccc(C)cc2)[C@H]1C(=O)OCC`, the composite z-score in test [1] was 0.558; in test [2] it was 1.2; in test [3], 1.17; in test [4] it was 0.0499; in [5] it was 0.305; in [6], -0.128. Further, the composite z-score in the test on Lefty1 is -0.238; in [8] it was 0.951. The z-score in test [7] is 1.84; in [9] it was 0.693 (inactive).

Consider `COc1ccc([Si](C)(C)[C@H]2[C@H](CCn3cc([C@H](O)c4ccccc4)nn3)O[C@@]3(C(=O)N(Cc4cccc(N5CCC5=O)c4)c4ccccc43)[C@@H]2C)cc1`, for which the composite z-score in test [1] is 0.396; in test [2] it was 0.302; in [3], -0.0817; in test [4] it was 0.435; in test [5], 1.34; in test [6], 1.54. Moreover, the composite z-score in the test with Lefty1 was determined as 0.811; in test [8] it was 0.219. For the same molecule, the z-score in test [7] is 2.35; in test [9] it was -0.719 (inactive).

On to `CCCCCN1CC=CC23O[C@@H]4C=CCOC(=O)[C@@H]4[C@H]2C(=O)N(CCCO)[C@@H]3C1=O` (stereo not given in full), for which the composite z-score in test [1] was 1.5; in test [2], 0.789; in [3] it was 0.532; in test [4], -1.05; in [5] it was 0.105; in test [6], -0.128. Further, the composite z-score was 0.632 in the test on Lefty1 and -0.895 in [8]. The z-score was -0.483 in test [7] and -0.0247 (inactive) in test [9].

`CC(C)CNC(=O)[C@@]1(c2ccc([N+](=O)[O-])cc2)CC(=O)N(CC23CC4CC(CC(C4)C2)C3)[C@@H]1c1ccc(CO)cc1`: the composite z-score was 0.943 in test [1]; 0.662 in test [2]; 0.24 in test [3]; -0.0362 in test [4]; 0.946 in [5]; 1.1 in test [6]. Also, the composite z-score came to 0.0651 in the test on Lefty1 and 0.358 in [8]. Moreover, the z-score in [7] is 2.5; in [9], -1.61 (inactive).

As to `CCCN1C(=O)[C@]2(COC(c3ccc(OCCCO)cc3)=N2)Cc2ccccc21`, the composite z-score is 2.63 in test [1]; 1.23 in test [2]; 0.473 in test [3]; 0.551 in test [4]; 1.35 in test [5]; 1.26 in test [6]. Further, the composite z-score with Lefty1 was -0.222; in test [8], 0.974. Moreover, the results for the z-score in [7] and in test [9] were 0.306 and -1.66 (inactive), respectively.

For `COCCOC(=O)N1C(=O)[C@@]2(c3cc(C#CCC(C(=O)OC)C(=O)OC)ccc31)[C@H](C(=O)N1CCCCCCC1)[C@H]1C(=O)O[C@H](c3ccccc3)[C@H](c3ccccc3)N1[C@@H]2c1ccc(OCCO)cc1`, the composite z-score in [1] worked out at 0.887; in [2], 1.25; in [3], 1.97; in [4], 0.965; in [5], 1.49; in [6], 1.62. The composite z-score with Lefty1 came to 1.65; in test [8], 1.6. The results for the z-score in test [7] and in test [9] were -1.49 and -0.0546 (inactive), respectively.

In the case of `[N-]=[N+]=Nc1ccccc1[C@H]1OC(c2ccc(OCCCO)cc2)=N[C@@]1(CCS(=O)(=O)c1ccccc1)C(=O)O`, the composite z-score was 1.2 in test [1]; 0.478 in test [2]; 0.042 in test [3]; 0.773 in test [4]; 0.395 in test [5]; 0.174 in [6]. The values for the composite z-score (in the test on Lefty1; in test [8]) were -0.782 and 0.85, respectively. The figures for the z-score in test [7] and in [9] were -1.72 and -12.4 (active), respectively.

For `COCC(=C=CC[C@@H](O)c1ccc(CO)o1)CCO`, the composite z-score in test [1] is -0.145; in test [2], 0.114; in [3], -0.29; in test [4], -0.23; in test [5], 1.24; in test [6], 0.958. In addition, the composite z-score with Lefty1 is 1.24; in test [8], 0.43. Moreover, the z-score in test [7] is -0.0212; in test [9] it was -0.877 (inactive).

As to `COCCOC(=O)N1C(=O)[C@@]2(c3cc(C#CCNC(N)=O)ccc31)[C@H](c1ccc(O)cc1)N1[C@H](c3ccccc3)[C@H](c3ccccc3)OC(=O)[C@H]1[C@@H]2C(=O)NC[C@H](O)c1ccccc1`, the composite z-score in [1] was -0.49; in [2], 0.802; in test [3], -0.133; in test [4], 0.793; in test [5] it was 1.34; in test [6], 1.19. Besides, the composite z-score with Lefty1 turned out to be 1.13; in test [8], 0.69. Moreover, the z-score is -1.05 in test [7] and 0.0103 (inactive) in test [9].

In the case of `COc1ccc(NN2C(C(O)c3ccc(OC)c(OCc4ccccc4)c3)C=CC3C(=O)N(C4CCCCC4)C(=O)C32)cc1` (stereo not given), the composite z-score was 0.867 in test [1]; 1.21 in test [2]; 0.625 in test [3]; 1.01 in test [4]; 1.29 in [5]; 0.0862 in test [6]. For the same molecule, the composite z-score with Lefty1 was determined as 0.461; in test [8] it was 0.571. In addition, the results for the z-score in test [7] and in test [9] were 0.492 and 1.16 (inactive), respectively.

For the molecule `Cc1ccccc1C(O)C1C=CC2C(=O)N(C)C(=O)C2N1N1CCCCC1` (stereo not given), the composite z-score was 1.87 in test [1]; 1.18 in [2]; 0.665 in test [3]; 0.908 in test [4]; 0.767 in test [5]; 0.0201 in test [6]. Also, the values for the composite z-score (with Lefty1; in [8]) were 0.0198 and 0.596, respectively. Moreover, the z-score in [7] was 0.0822; in [9] it was 0.497 (inactive).

As to `CC(C)C(=C=CC[C@@H](O)c1ccccc1OCCO)C[C@@H](O)c1ccccn1`, the composite z-score in test [1] is -0.131; in test [2], 0.647; in [3], 1.02; in test [4], 0.694; in [5] it was 0.6; in [6], 0.566. Also, the composite z-score with Lefty1 was found to be 0.811; in test [8], 0.21. Besides, the figures for the z-score in test [7] and in test [9] were 1.43 and -0.623 (inactive), respectively.
